The source made the active and inactive calls.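 Rule for the calls, unless noted: active = visual image review flags a hit and inhibition of aggregation exceeds 20%; inconclusive = visual hit but inhibition at or below 20%; inactive = no hit on visual image review.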
What was measured:
[1] = inhibitors of TNFa-induced NFkB p65 translocation, primary screen, imaging, HUVEC, MLSMR starter and 10KST1 sets (AID 438;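 active = inhibition above 20% together with a positive visual image hit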;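 note: compound added about 3h40 before a 20 min TNFalpha stimulation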;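 for inhibition: signal is the nuclear over cytoplasmic p65 intensity ratio per well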); settings: HUVEC TNFa-induced p65 nuclear translocation; cell count: measured here: nuclei count (cytotoxicity indicator), at 2.08 µM; inhibition: at 2 µM, stronger effect = higher value, 0% TNFa-plus-vehicle, 100% no-TNFa wells
[2] = reduction of polyQ htt aggregates in cells – imaging, exon1htt(103Q)mCFP cells, high-content imaging, primary screen (AID 483); settings: exon1htt(103Q)mCFP cell line, aggregate imaging, at 2 µM; inhibition of aggregation: stronger effect = higher value; nuclei count: measured here: cell count, toxicity;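 note: compound exposure lasted 3 days before fixation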;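 for nuclei count: percent of the per-plate median nuclei count of sample wells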
[3] = endothelial E-selectin expression blockers – imaging, HUVEC, immunofluorescence, MLSMR starter and 10KST1 sets, primary screen (AID 487;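 active = visually confirmed hit in the image check and inhibition above 20%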;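 for inhibition: signal is fraction of cell area covered by stained E-selectin grains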;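 for nuclei count: 100% = median nuclei count of all wells on the same plate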); settings: HUVEC TNFalpha-induced E-selectin immunofluorescence imaging, at 2 µM; inhibition: stronger effect = higher value; nuclei count: measured here: cell number, toxicity
[4] = biological target: Voltage-gated potassium channel subunit beta-2 (Rattus norvegicus) (UniProt P62483); assay: inhibitors of rat Kvbeta2 reductase activity – biochemical, NADPH fluorescence, primary screen (AID 622;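 active = fluorescence slope higher than the sample average by over 3 SD, cut at about -0.22 in these data, passing the limit was not always enough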;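 note: slope of raw intensity against log time taken from 70 to 1610 s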); settings: recombinant KvBeta, 4-cyanobenzaldehyde reduction, at 10 µM, stronger effect = higher value
Voltage-gated potassium channel subunit beta-2 (Rattus norvegicus), sequence (P62483 whole entry, looked up): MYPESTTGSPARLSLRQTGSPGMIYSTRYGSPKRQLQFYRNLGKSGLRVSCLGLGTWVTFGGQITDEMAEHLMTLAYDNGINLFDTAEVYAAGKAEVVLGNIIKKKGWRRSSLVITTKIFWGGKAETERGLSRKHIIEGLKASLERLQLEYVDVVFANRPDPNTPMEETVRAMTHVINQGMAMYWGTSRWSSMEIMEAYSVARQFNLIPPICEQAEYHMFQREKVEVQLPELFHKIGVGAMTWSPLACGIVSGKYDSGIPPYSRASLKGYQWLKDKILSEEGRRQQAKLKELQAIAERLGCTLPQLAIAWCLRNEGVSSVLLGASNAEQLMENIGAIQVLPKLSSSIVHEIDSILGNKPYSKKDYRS

[5] = biological target: Voltage-gated potassium channel subunit beta-2 (Rattus norvegicus) (UniProt P62483); assay: enhancers of rat Kvbeta2 NADPH turnover – biochemical, NADPH fluorescence, primary screen (AID 623;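 active = NADPH fluorescence slope more negative than the mean of all samples by about 3 SD, 99.7% confidence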;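 note: fluorescence intensity change per second fitted from 20 to 320 s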); settings: Recombinant KvBeta, NADPH fluorescence decrease slope, 10 min; at 10 µM; stronger effect = lower value
[6] = biological target: Alpha-2C adrenergic receptor (Homo sapiens) (UniProt P18825); assay: compounds altering alpha2C-coupled GIRK flux – cell-based, HEK293 alpha2C/GIRK1/2, thallium flux, primary screen (AID 624;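 active = fluorescence slope after compound addition differing from the mean of all screened samples at 99.7% confidence, in either direction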;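 note: slope of fluorescence ratio to pre-addition baseline per second over 15 to 24 s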); settings: thallium flux BTC fluorescence, at 10 µM, actives lie on both sides
Alpha-2C adrenergic receptor (Homo sapiens), sequence (P18825 whole entry, looked up): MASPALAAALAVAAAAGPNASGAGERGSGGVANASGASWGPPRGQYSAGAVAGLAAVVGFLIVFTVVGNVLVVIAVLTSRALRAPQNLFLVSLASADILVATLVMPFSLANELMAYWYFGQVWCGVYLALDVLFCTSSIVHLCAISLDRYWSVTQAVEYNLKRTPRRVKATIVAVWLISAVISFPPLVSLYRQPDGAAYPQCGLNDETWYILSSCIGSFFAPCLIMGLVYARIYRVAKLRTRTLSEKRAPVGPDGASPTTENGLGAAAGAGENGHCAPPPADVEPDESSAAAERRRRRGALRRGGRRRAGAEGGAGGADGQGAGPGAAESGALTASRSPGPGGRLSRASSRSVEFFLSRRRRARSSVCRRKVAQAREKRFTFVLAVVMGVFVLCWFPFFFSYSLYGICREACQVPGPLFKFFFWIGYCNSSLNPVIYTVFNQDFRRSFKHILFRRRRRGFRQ

[7] = blockers of RIG-like receptor reporter activation – cell-based, Sendai virus stimulus, luciferase, 10K MLSCN set, TLR/RLR signaling modifier project, primary screen (AID 602276;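 active = inhibition at or above 50% at 10 µM; inactive = inhibition below 50%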;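 note: firefly luciferase from ISG56 promoter only with Renilla not read in this screen; 0% = Sendai virus plus DMSO and 100% = medium plus DMSO without virus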); settings: HEK293 RL24 IRF3 luciferase reporter, at 10 µM, stronger effect = higher value
[8] = TLR3 IRF3 reporter activation blockers – cell-based, poly I:C stimulus, luciferase, 10K MLSCN set, primary screen (AID 602277;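 active = inhibition of the reporter signal at or above 50%; inactive = inhibition below 50%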); settings: HEK293-TLR3 RL24 IRF3 luciferase reporter, at 10 µM, stronger effect = higher value

Row | SMILES | cell count [1] | inhibition [1] | inhibition of aggregation [2] | nuclei count [2] | inhibition [3] | nuclei count [3] | fluorescence slope [4] | NADPH fluorescence slope [5] | slope [6] | inhibition [7] | inhibition [8]
1 | Cn1c(CN2CCOCC2)nnc1SCC(=O)NCCc1ccccc1 | 444 | -1% (inactive) | 0.2% (inactive) | 118% | -161% (inactive) | 210% | -0.613 (inactive) | 6.8e-06 (inactive) | 0.00528 (inactive) | -8.38% (inactive) | -42.9% (inactive)
2 | O=C(COC(=O)CCc1c[nH]c2ccccc12)NC1CCS(=O)(=O)C1 (stereo not drawn) | 473 | 4.7% (inactive) | -7.7% (inactive) | 101% | -70.8% (inactive) | 113% | -0.57 (inactive) | -1.6e-05 (inactive) | 0.00772 (inactive) | 4.42% (inactive) | -2.03% (inactive)
3 | CCCC(=O)n1nc(-c2ccc(OC)cc2)nc1N | 239 | -3.7% (inactive) | 17.1% (inactive) | 80% | -20.1% (inactive) | 77% | -0.483 (inactive) | -4.3e-05 (inactive) | 0.00574 (inactive) | 12.9% (inactive) | 14.6% (inactive)
4 | C(/CCc1ccccc1)=N\n1cnnc1 | 312 | 18.4% (inactive) | -7% (inactive) | 109% | 17.1% (inactive) | 105% | -0.628 (inactive) | -5.3e-05 (inactive) | 0.00355 (inactive) | 5.76% (inactive) | 0.464% (inactive)
5 | Cc1cc(OCC(=O)N2CCOCC2)cc2oc(=O)c3ccccc3c12 | 352 | 6.7% (inactive) | -9.5% (inactive) | 90.7% | 3.4% (inactive) | 124% | -0.329 (inactive) | 2.7e-05 (inactive) | 0.00625 (inactive) | -4.13% (inactive) | -8.03% (inactive)
6 | COc1ccc(CNC(=O)C(c2ccco2)N(Cc2cccs2)C(=O)Cc2cccs2)cc1 (stereo not drawn) | 658 | 9.5% (inactive) | -14.3% (inactive) | 107% | -44.5% (inactive) | 105% | -0.6 (inactive) | -8.4e-06 (inactive) | 0.00565 (inactive) | 13.1% (inactive) | 28.3% (inactive)
7 | O=c1c2nnn(Cc3ccc(Cl)cc3)c2ncn1Cc1ccc(F)cc1 | 608 | -7.9% (inactive) | -10.3% (inactive) | 130% | -19.2% (inactive) | 111% | -0.539 (inactive) | -6.1e-05 (inactive) | 0.00552 (inactive) | 13.6% (inactive) | 20.6% (inactive)
8 | COc1ccc(C(c2sc3nc(C)nn3c2O)N2CCCCC2)cc1 (stereo not drawn) | 639 | -6.4% (inactive) | -33.8% (inactive) | 114% | -42.5% (inactive) | 108% | -0.603 (inactive) | -4.6e-05 (inactive) | 0.00737 (inactive) | 8.51% (inactive) | 27.4% (inactive)
9 | CC1Cc2nc(SCC(N)=O)n(Cc3ccccc3)c(=O)c2S1 (stereo not drawn) | 633 | -14% (inactive) | 1.8% (inactive) | 90.7% | -15.2% (inactive) | 113% | -0.438 (inactive) | 2.5e-05 (inactive) | 0.00575 (inactive) | -2.11% (inactive) | 36% (inactive)
10 | Cc1cccc(C(=O)N(C)c2nnc(-c3ccncc3)s2)c1 | 346 | -10.7% (inactive) | 6.1% (inactive) | 74.3% | 34.2% (inactive) | 102% | -0.546 (inactive) | 9.6e-06 (inactive) | 0.0064 (inactive) | -6.14% (inactive) | -18% (inactive)
11 | O=C(OCCN=C1NS(=O)(=O)c2ccccc21)C1CC(=O)N(c2ccc(Cl)cc2)C1 (stereo not drawn) | 354 | 2.7% (inactive) | -0.2% (inactive) | 118% | -44.7% (inactive) | 107% | -0.448 (inactive) | 2.4e-05 (inactive) | 0.00337 (inactive) | 6.2% (inactive) | 23.6% (inactive)
12 | COc1ccccc1CC(=O)Nc1ccc(OC)c(OC)c1 | 330 | -8.4% (inactive) | 17.1% (inactive) | 102% | -157% (inactive) | 118% | -0.466 (inactive) | -5.5e-05 (inactive) | 0.00704 (inactive) | 14.5% (inactive) | 21.7% (inactive)
13 | COc1ccc(-n2c(N)c(C(=O)NCc3ccco3)c3nc4ccccc4nc32)c(OC)c1 | 737 | -6% (inactive) | -0.1% (inactive) | 97.9% | 27.3% (inactive) | 102% | -0.246 (inactive) | -4.5e-06 (inactive) | 0.00521 (inactive) | 6.27% (inactive) | 7.88% (inactive)
14 | CCOCCn1c(CN2CCC(Cc3ccccc3)CC2)nc2c1c(=O)n(C)c(=O)n2C | 598 | 10.6% (inactive) | 25.3% (inactive) | 84.1% | 7.1% (inactive) | 108% | -0.473 (inactive) | -2.3e-05 (inactive) | 0.00435 (inactive) | 19.8% (inactive) | 22.9% (inactive)
15 | COc1ccc(C)cc1NC(=O)c1nc2nc(C)cc(C)n2n1 | 471 | 3.8% (inactive) | 5.2% (inactive) | 98.1% | -23.4% (inactive) | 124% | -0.297 (inactive) | 1.4e-06 (inactive) | 0.00674 (inactive) | 18.5% (inactive) | 9.03% (inactive)
16 | O=c1cc(CN2CCN(c3ccc(F)cc3)CC2)nc2sccn12 | 280 | 3.4% (inactive) | 19.5% (inactive) | 95% | -8.5% (inactive) | 109% | -0.477 (inactive) | 2.3e-05 (inactive) | 0.00346 (inactive) | -6.74% (inactive) | 0.252% (inactive)
17 | Cc1[nH]c2c(C)cccc2c(=O)c1Br | 440 | 6.7% (inactive) | 12.7% (inactive) | 106% | 30.1% (inactive) | 85.5% | -0.584 (inactive) | -7.5e-05 (inactive) | 0.0031 (inactive) | 14.8% (inactive) | 7.69% (inactive)
18 | O=C(Nc1ccc(S(=O)(=O)N2CCCCCC2)cc1)c1ccco1 | 355 | 1.5% (inactive) | 12.9% (inactive) | 105% | -32.3% (inactive) | 126% | -0.434 (inactive) | -6.7e-05 (inactive) | 0.00521 (inactive) | -8.22% (inactive) | -19.4% (inactive)
19 | Cc1cc2c(c(=O)o1)C(C13C=CC(CC1)C3)C(C#N)=C(N)O2 (stereo not drawn) | 326 | 5.3% (inactive) | -3.9% (inactive) | 102% | -56.1% (inactive) | 118% | -0.499 (inactive) | -5.8e-05 (inactive) | 0.0051 (inactive) | 5.92% (inactive) | 13.6% (inactive)
20 | COc1ccc(C2C(C(C)=O)=C(C)N=c3s/c(=C/c4ccc5c(c4)OCO5)c(=O)n32)cc1 (stereo not drawn) | 437 | -7.3% (inactive) | -44.9% (inactive) | 116% | -0.5% (inactive) | 116% | -0.528 (inactive) | -5.5e-05 (inactive) | 0.00398 (inactive) | 10.2% (inactive) | 23.9% (inactive)
21 | O=C(CSc1nnnn1C1CCCC1)Nc1cccc(NC(=O)c2ccco2)c1 | 747 | -15.8% (inactive) | 21.9% (inactive) | 56.9% | -76.4% (inactive) | 132% | -0.329 (inactive) | 2.2e-05 (inactive) | 0.00506 (inactive) | 5.72% (inactive) | 9.32% (inactive)
22 | OC1(c2cccc(C(F)(F)F)c2)CCNCC1 | 370 | 1.4% (inactive) | -1.7% (inactive) | 106% | -19% (inactive) | 118% | -0.281 (inactive) | 2.4e-05 (inactive) | 0.007 (inactive) | 18.9% (inactive) | 22.1% (inactive)
23 | CCc1cccc(NC(=O)CN(C)S(=O)(=O)c2cccc3nsnc23)c1 | 337 | -6.3% (inactive) | 7.8% (inactive) | 94% | -68.8% (inactive) | 120% | -0.35 (inactive) | -6.7e-05 (inactive) | 0.0056 (inactive) | 10.2% (inactive) | 8.03% (inactive)
24 | Cc1cc2c(=O)n(Cc3ccco3)c(SCC(=O)NCc3ccco3)nc2s1 | 502 | 3.1% (inactive) | 3.2% (inactive) | 84% | -50% (inactive) | 82.5% | -0.393 (inactive) | 1.9e-05 (inactive) | 0.00738 (inactive) | 14.9% (inactive) | 17.7% (inactive)
25 | CC(C)COc1ccc(C(=O)OCCN2CCOCC2)cc1 | 211 | 2.3% (inactive) | -8.6% (inactive) | 108% | -18.5% (inactive) | 116% | -0.636 (inactive) | 1.1e-05 (inactive) | 0.00666 (inactive) | -17.8% (inactive) | -15% (inactive)
26 | CC(=O)c1cccc(NC(=O)CCNS(=O)(=O)c2cccc3nsnc23)c1 | 439 | -3.5% (inactive) | -17.6% (inactive) | 104% | -46.7% (inactive) | 107% | -0.539 (inactive) | -3e-05 (inactive) | 0.00543 (inactive) | 11.2% (inactive) | 17.2% (inactive)
27 | COc1ccc(C2(C(=O)Nc3cc(C)on3)CCOCC2)cc1 | 312 | 0.4% (inactive) | 10.1% (inactive) | 108% | -51.8% (inactive) | 134% | -0.388 (inactive) | -4.8e-05 (inactive) | 0.00489 (inactive) | 13.8% (inactive) | 5.89% (inactive)
28 | CCN(CC)C(=O)Oc1ccc(NC(C)=O)cc1 | 383 | 2.1% (inactive) | 1.1% (inactive) | 99.8% | -27.3% (inactive) | 102% | -0.431 (inactive) | -6.8e-05 (inactive) | 0.00611 (inactive) | -1% (inactive) | 23% (inactive)

Source: PubChem BioAssay
